High-throughput results: PubChem BioAssay, National Center for Advancing Translational Sciences (NCATS)
aSyn rescue = alpha-synuclein toxicity inhibition in yeast. AID 652106. Yeast expressing alpha-synuclein, growth rescue, BacTiter-Glo, 24 h. Potency, µM (doses to about 46.1 µM), most hits filed as activators. 370,000 compounds, 0.14% hits; note: nearly all actives have a fitted effect of over 65% in size
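Screening used galactose-induced yeast with toxic alpha-synuclein levels, exposed to compound for 24 hr at 30 deg C. Cell growth, read with BacTiter-Glo luminescence, gave the measured signal.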
TDP-43 yeast inh = inhibitors of TDP-43 toxicity in yeast; TDP-43 expressing yeast growth rescue, BacTiter-Glo, 24 h; Potency, µM (series often up to 46.1 µM), actives largely listed as activators; 410,000 compounds, 1.8% hits; AID 652104; note: nearly all actives have a fitted effect of over 50% in size
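Galactose-induced TDP-43 yeast, OD600=0.02, compound pinned; 24 hr, 30 deg C; BacTiter-Glo luminescence for growth. Inhibitors of TDP-43 toxicity read as activators.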
FUS suppressor = rescues growth of FUS-expressing yeast; S. cerevisiae FUS-expressing, growth rescue, OD600, 24 h; Potency, µM (top dose mostly 76.6 µM), actives largely listed as activators; 390,000 compounds, 0.24% hits; note: nearly all actives have a fitted effect of over 55% in size
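Quantitative HTS measuring growth restoration of FUS-toxic yeast. Galactose-induced cells (OD 0.005) were exposed 24hr at 30C to compounds at several concentrations, then absorbance at 600 nm was recorded.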
LDHA block = blocks human lactate dehydrogenase A | P00338 | purified LDHA, NADH/diaphorase-resazurin fluorescence; stronger effect = lower value | activity change, % (values are at about 110 or 230 µM) | 480,000 compounds, 0.15% hits | AID 1347041; in the data active = activity change below about -30%; inconclusive = mostly about -25% to -30%
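Remaining NADH was detected by diaphorase (0.133 mg/mL) converting 37 µM resazurin to fluorescent resorufin, read at 0 and 20 minutes. The preceding 5-minute room-temperature reaction used 2 nM LDHA, 0.2 mM sodium pyruvate and 0.06 mM NADH at pH 7.4.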
mIDH1 inhibitor = blocks human mutant IDH1 R132H enzyme | AID 602179 | O75874 | Potency, µM (series often up to 76.6 µM), usual class: inhibitors | IDH1-R132H enzyme, NADPH consumption, diaphorase/resazurin fluorescence | 390,000 compounds, 0.093% hits; note: nearly all actives have a fitted effect of over 65% in size
Target sequence (O75874 whole entry R132H, stated change not applied): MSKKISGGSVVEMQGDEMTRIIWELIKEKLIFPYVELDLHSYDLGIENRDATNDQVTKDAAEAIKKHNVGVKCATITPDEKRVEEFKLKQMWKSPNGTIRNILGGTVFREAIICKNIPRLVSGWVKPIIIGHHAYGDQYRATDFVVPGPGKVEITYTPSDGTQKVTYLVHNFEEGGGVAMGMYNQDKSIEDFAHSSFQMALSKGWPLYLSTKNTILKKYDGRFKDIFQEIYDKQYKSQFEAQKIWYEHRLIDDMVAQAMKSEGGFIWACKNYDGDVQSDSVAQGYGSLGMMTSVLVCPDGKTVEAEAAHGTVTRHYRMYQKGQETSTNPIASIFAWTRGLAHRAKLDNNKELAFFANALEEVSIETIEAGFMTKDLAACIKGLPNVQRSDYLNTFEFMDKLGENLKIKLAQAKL
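IDH1-R132H (0.5 ug/mL) preincubated 30 min with compound, then NADPH (0.016 mM) and alpha-KG (2 mM) added; 80 min at RT, pH 7.5. Remaining NADPH coupled via diaphorase/resazurin to fluorescence (540/590 nm); concentration-response curves normalized to no-enzyme control.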
Abeta rescue = compounds reversing amyloid beta toxicity in yeast | yeast expressing A-beta42, growth rescue, OD600, 48 h; response scale: 0% DMSO, 100% iron-clioquinol control | Potency, µM (top dose mostly 46.1 µM), hits mostly activators | 410,000 compounds, 0.063% hits; note: nearly all actives have a fitted effect of over 55% in size
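Yeast A-beta toxicity model in growth medium with pinned compounds, 48 h at 30 C; growth read as absorbance at 600 nm. Normalized to FeCl3/clioquinol equimolar mix (positive) and DMSO (negative).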
A number is an active result; n = inactive; u = inconclusive; x = no result shown. Sampled rows, rich in hits. Any-hit rate of the full collection: about 2%. Unless noted, calls come from the whole dose curve; as a rule, active = well fitted curve in the direction sought with a large enough effect; inconclusive = small, poorly fitted or top-dose-only effect, or another doubt; inactive = no such curve, though single readings can be large; an effect the other way counts as inactive or inconclusive.

SMILES	aSyn rescue	TDP-43 yeast inh	FUS suppressor	LDHA block	mIDH1 inhibitor	Abeta rescue
c1ccc(-c2nnc3sc(-c4csc5c4CCCC5)nn23)cc1	n	20µM	x	n	u	n
Cc1nn(-c2ccc(Cl)nn2)c2c1C(c1ccc(C(=O)O)cc1)CC(=O)N2 (configuration not stated)	x	x	x	n	x	x
CN1C(c2ccccc2)=NO[C@]1(C)c1ccccc1	n	n	n	n	n	n
Cc1cc(C)c2nc(NC(=O)c3ccc(S(=O)(=O)N4CCCC4)cc3)sc2c1	n	n	n	n	n	n
c1ccc2cc(Sc3ncnc4c3oc3ccccc34)ccc2c1	n	n	n	n	n	n
Fc1ccc(-c2nc3ccc(Br)cn3c2Cc2ccccc2)cc1	n	35.5µM	n	n	n	n
COc1ccc(CN(C)C(=O)Cn2nc(C(=O)O)c3ccccc3c2=O)cc1	x	x	x	n	x	x
O=C(O)CC1(CC(=O)Nc2ccc(Oc3cccc(C(F)(F)F)c3)nc2)CCCC1	n	n	n	n	n	n
COc1cccc(C(=O)Nc2cc(NC(=O)c3cccs3)ccc2C)c1OC	n	11µM	n	n	n	n
Cc1ccccc1CNC(=O)c1cc2ccccc2o1	n	u	n	n	n	n
CCc1ccc(CNC(=O)c2cc3cc(C)ccc3[nH]2)cc1	x	x	x	n	x	x
CC1(c2ccc(F)cc2)OC(=O)c2c1ccc1ccccc21 (configuration not stated)	n	13µM	n	n	n	n
O=C1CSC2(C(=O)N(Cc3cccc(F)c3)c3ccccc32)N1c1cccc(C(F)(F)F)c1 (configuration not stated)	u	22µM	n	n	n	n
CC(C)OC(=O)c1cc(Cl)c(=O)n(Cc2ccc(Cl)cc2Cl)c1	n	25µM	n	n	n	n
COc1ccc(C=O)cc1COc1ccc(-c2ccccc2)cc1	x	x	x	n	x	x
CC(NC(=O)c1ccc2c(c1)CCCC2)c1ccc(F)cc1F (configuration not stated)	x	x	x	n	x	x
Cc1cccc2sc(NNC(=O)c3ccc4c(c3)OCCO4)nc12	n	35.5µM	n	n	n	u
Cc1ccc(Cl)cc1-n1ncc2c(NC3CCCCCC3)ncnc21	x	14.1µM	n	n	n	n
Cn1nccc1-c1coc2c(C(=O)NCC3CCOCC3)cccc12	n	n	n	n	x	n
O=C(NCc1ccc(Cl)c(Cl)c1)c1cc(C2CCCCN2C(=O)CCc2ccccc2)on1 (configuration not stated)	u	n	u	n	x	n
CC(=O)Nc1ccc(C(=O)COc2ccc(C(C)=O)cc2)cc1	x	x	x	n	x	x
CCOc1ccc(NC(=O)CN(c2ccc(Cl)cc2C)S(=O)(=O)c2ccccc2)cc1	x	n	22µM	n	n	n
FC(F)(F)c1ccc(Cl)c(N/N=C/c2cccc(OCc3ccccc3)c2)c1	x	x	x	n	x	x
Cc1cc(C(=O)COc2cccnc2[N+](=O)[O-])c(C)n1Cc1cccs1	n	n	n	n	n	n
Cc1cccc(OCCCN2C(=O)C(=O)c3cc(C)ccc32)c1	n	14.1µM	n	n	n	n
SMILES	aSyn rescue	TDP-43 yeast inh	FUS suppressor	LDHA block	mIDH1 inhibitor	Abeta rescue
O=C(c1ccccc1)N1CCN=C1SCc1ccc([N+](=O)[O-])cc1	n	10µM	n	n	n	n
COC(=O)c1sc(C(=O)OC)c(C(=O)OC)c1C(=O)OC	n	n	x	n	n	n
COc1ccc2c(c1)-c1nc(NC(=O)c3cccs3)sc1CC2	n	18µM	u	n	n	n
COc1ccc(C2=NN3C(=O)c4c(ccc(OC)c4OC)C3C2)cc1 (configuration not stated)	n	n	n	n	n	n
CCOc1ccc(NC(=O)c2cc(S(=O)(=O)NC3CCCCCC3)ccc2F)cc1	x	13µM	n	n	n	n
CC1CCc2c(c(-c3cccc(O)c3)nc3ccc4ccccc4c23)C1 (configuration not stated)	x	x	x	n	x	x
O=C(Nc1nc(-c2cccs2)cs1)c1ccc(Cl)cc1	n	35.5µM	n	n	n	n
Cc1ccc(CNCc2ccccc2C(F)(F)F)cc1	x	x	x	n	x	x
Cc1cccc(CNC(=O)Cc2csc3ccccc23)c1	20µM	u	n	n	x	n
COc1cc(NC(=O)c2ccc3c(c2)OCCO3)ccc1NC(=O)c1cccs1	n	13µM	n	n	n	n
CCc1ccccc1OCC(=O)Nc1ccc(F)c(S(=O)(=O)N2CCOCC2)c1	n	16µM	n	n	n	n
COC(=O)c1ccc(-n2c(C)cc(C(=O)CSc3cccc[n+]3[O-])c2C)cc1	u	14.1µM	n	n	n	n
COc1ccc(CC(=O)Nc2ccc(F)c(S(=O)(=O)N3CCOCC3)c2)cc1	n	n	n	n	n	n
c1ccc(CSc2nnc(-c3ccncc3)o2)cc1	n	u	n	n	n	n
Cc1nc(-c2cccnc2)sc1CCNS(=O)(=O)c1ccc(Cl)s1	x	x	x	n	x	x
CC(=O)Nc1cc(-c2nc3ccccc3s2)ccc1C	x	n	n	n	x	n
NC(=S)N/N=C\c1c2ccccc2cc2ccccc12	u	20µM	n	n	n	u
COc1ccc(OC)c(N2C(=O)CCC2(C)C(=O)NC2CCCC2)c1 (configuration not stated)	x	x	x	n	x	x
Cc1ccc(NC(=O)CN2CCN(Cc3ccccc3)CC2)cc1	n	n	n	n	n	n
O=C(Cn1cc(C(F)(F)F)cc(Cl)c1=O)NCc1ccc(Cl)cc1Cl	n	n	n	n	n	n
Cc1cc(C)n(-c2nc(Nc3ccccc3C(F)(F)F)nc(-n3nc(C)cc3C)n2)n1	u	20µM	u	n	n	n
COc1ccc(N(C(=O)c2snc(C(N)=O)c2N)C(C(=O)NC2CCCC2)c2ccco2)c(OC)c1 (configuration not stated)	n	n	n	n	n	n
CC(=O)c1ccccc1NC(=O)COC(=O)C1CCCN1S(=O)(=O)c1ccccc1F (configuration not stated)	14µM	n	n	n	n	n
Cc1cccc(COC[C@H](Cc2ccccc2)N2CCN(C(=O)c3cccc(Cl)c3)CCC2=O)c1	u	18µM	u	n	x	n
CCOC(=O)Nc1cccc(Nc2ccccc2)c1	n	14µM	n	n	n	n
SMILES	aSyn rescue	TDP-43 yeast inh	FUS suppressor	LDHA block	mIDH1 inhibitor	Abeta rescue
CC(=O)OC[C@@H]1CN(Cc2cccc(C(F)(F)F)c2)C[C@H](n2cnc3c(NCc4ccco4)ncnc32)O1	n	11.2µM	u	n	x	n
Cc1ccccc1C(C)NC(=O)c1cc2ccccc2oc1=O (configuration not stated)	x	x	x	n	x	x
COc1ccccc1C(=O)N1CCN(Cc2cccnc2)CC1	n	n	n	-32.6	n	n
Cc1ccc(C(=O)NCC(=O)N(C)CC(=O)Nc2ccc(Cl)cc2)s1	x	x	x	n	x	x
O=C(Nc1cccc(F)c1)c1ccc(CSc2ccccc2)o1	n	n	n	n	n	n
CCOc1ccc(S(=O)(=O)Nc2nc3ccccc3nc2NC2CC(C)(C)NC(C)(C)C2)cc1	x	x	x	n	x	x
CC(NC(=O)CCCCCCN1C(=O)c2ccccc2C1=O)c1ccc2c(c1)CCCC2 (configuration not stated)	n	35µM	x	n	n	n
CCc1nc(Nc2ccccc2OC)c2oc3ccccc3c2n1	n	12.6µM	n	n	n	n
